NSD2 inh – NSD2 histone methyltransferase inhibitors, primary screen, biochemical, AlphaScreen, single concentration, set 2. 0.54% of 310,000 active. inhibition, % at 12.5 µM. NSD2 peptide methylation, 120 min. AID 743445, 2014; in the data active means inhibition above about 50%
C-LANA FP – inhibitors of KSHV C-LANA binding to DNA, primary screen, biochemical, fluorescence polarization, FAM-LBS DNA, MBP-C-LANA, single point; inhibition, % at 9 µM; 0.078% of 340,000 active;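 active means highest replicate inhibition at or above 60% at 9 µM, even if other replicates fall short; inactive means all replicates below 60% inhibition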;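 further: 0% = neutral control wells and 100% = 4 µM acridine orange control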
Casp6 inh – human caspase-6 inhibitors, primary screen, biochemical, VEID-R110 fluorescence, single point, set 2. P55212. purified caspase-6, Z-VEID-R110 cleavage fluorescence. inhibition, % at 12.5 µM. 0.53% of 350,000 active. AID 686996, 2013;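 active means mean inhibition across replicates at least about 35%, with every replicate also reaching that limit, limit read from the data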;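 further: 0% = median of neutral control wells and 100% = no fluorescence left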
Target sequence (P55212 24-179 limits assumed): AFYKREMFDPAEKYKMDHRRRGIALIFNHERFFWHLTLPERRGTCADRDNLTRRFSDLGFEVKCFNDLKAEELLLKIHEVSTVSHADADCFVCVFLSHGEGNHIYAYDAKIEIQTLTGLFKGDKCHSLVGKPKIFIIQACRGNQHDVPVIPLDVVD
Target sequence (P55212 194-293 limits assumed): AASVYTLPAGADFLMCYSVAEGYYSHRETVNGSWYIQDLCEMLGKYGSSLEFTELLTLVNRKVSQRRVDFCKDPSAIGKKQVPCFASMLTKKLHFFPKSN
Keap1-Nrf2 PPI – Keap1-Nrf2 protein-protein interaction inhibitors, primary screen, biochemical, fluorescence polarization, single point; Kelch-like ECH-associated protein 1 (Homo sapiens), Q14145; Keap1 Kelch-Nrf2 peptide fluorescence polarization, 1536-well; inhibition, % at 9.4 µM; 0.15% of 340,000 active; in the data active means inhibition above about 12%;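 further: human Keap1 Kelch domain with fluorescein labeled Nrf2 9mer peptide probe; 0% = neutral control wells and 100% = peptide positive control; higher means more block of Keap1 binding to Nrf2 peptide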
HDAC3 inh – HDAC3 deacetylase inhibitors, primary screen, biochemical, fluorescence, cell-free homogeneous; recombinant HDAC3, fluorogenic peptide/trypsin coupled; AID 2718, 2010; inhibition, % at 8.3 µM; Histone deacetylase 3 (Homo sapiens), O15379; 0.15% of 320,000 active; in the data active means inhibition above about 26%, passing the limit was not always enough
Target sequence (O15379 whole entry, looked up): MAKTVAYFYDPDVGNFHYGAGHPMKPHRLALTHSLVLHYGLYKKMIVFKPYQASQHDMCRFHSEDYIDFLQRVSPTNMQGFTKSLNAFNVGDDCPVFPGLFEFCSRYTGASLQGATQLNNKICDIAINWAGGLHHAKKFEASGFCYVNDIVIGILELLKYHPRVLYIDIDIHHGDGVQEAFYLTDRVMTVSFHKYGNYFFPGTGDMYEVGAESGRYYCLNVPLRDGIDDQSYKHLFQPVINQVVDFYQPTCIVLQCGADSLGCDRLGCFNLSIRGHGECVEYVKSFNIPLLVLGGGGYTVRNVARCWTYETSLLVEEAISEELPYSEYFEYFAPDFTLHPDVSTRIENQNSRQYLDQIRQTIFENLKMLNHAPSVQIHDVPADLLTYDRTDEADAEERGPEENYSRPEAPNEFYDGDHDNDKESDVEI
N-glyco inh – increase of ERlucT glycosylation luciferase signal, primary screen, N-linked glycosylation inhibitor project, D54 ERlucT cells, luminescence, set 2; AID 588692, 2011; D54 ERlucT glycosylation luciferase reporter, 24 h; percent of 100 nM tunicamycin response; 0.23% of 360,000 active; reporter increase, % at 12.5 µM;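 active means mean luciferase reporter signal, scaled so untreated is 0 and the glycosylation-blocking control 100, at or above a set limit in every replicate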;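 further: luciferase carries N-glycosylation sites so blocking glycosylation raises the light; 0% = median of neutral control wells and 100% = median of 100 nM tunicamycin wells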
* marks the source's active call; other numbers are inactive results; ? = inconclusive; . = not tested or not shown; ! = not active in a repeat. Rows were chosen to be rich in hits. Some 1.1% of all compounds tested hit in one or more screens of this group.

SMILES	NSD2 inh	C-LANA FP	Casp6 inh	Keap1-Nrf2 PPI	HDAC3 inh	N-glyco inh
CCC(C)(C)c1ccc(OCCCC[n+]2cccc(C)c2C)c(C(C)(C)CC)c1	12.3	-1.4	-49.2	7.3	18.5	15.0
O=C(NCc1ccco1)c1ccc(F)c(S(=O)(=O)N2CCCCC2)c1	-1.3	0.5	-0.6	-5.1	-1.2	-1.3
O=[N+]([O-])c1ccc(O)c2cccnc12	-0.6	0.1	3.8	3.4	4.9	1.8
CN(C)CCCNC(=O)C[C@@H]1CC[C@@H]2[C@@H](COc3ccc(NC(=O)NC4CCCC4)cc3C(=O)N2C)O1	.	.	-1.9	.	.	.
O=C(NCc1ccc(Cl)cc1Cl)c1ccc2nc[nH]c2c1	-1.9	-0.2	.	-2.9	2.1	-0.8
CC(=O)NC1C(=O)N(CCN2CCOCC2)c2ccc(C)cc21 (stereo unspecified)	.	1.9	.	-0.1	-9.4	0.2
Cc1cc(C2(O)C(=O)Nc3ccccc32)ccc1F (stereo unspecified)	4.1	5.0	35.7*	-2.6	-1.0	0.0
O=C(Cc1ccccc1)NN1C(=O)/C(=C/c2ccc(C(=O)O)cc2)SC1=S	-1.4	0.4	69.2*	3.1	15.4	-0.1
C[C@H]1CN([C@@H](C)CO)C(=O)c2cccc(NC(=O)c3cnccn3)c2O[C@@H]1CN(C)Cc1ccc(-c2ccccc2)cc1	.	.	-0.6	.	.	.
COc1cccc(NC(=O)CSc2nnc(-c3ccco3)c(-c3ccco3)n2)c1	20.6	4.5	42.9*	1.5	16.5	3.8
CCc1ccccc1N1CSC2=C(C#N)C(c3cc(OC)c(OC)cc3OC)CC(=O)N2C1 (stereo unspecified)	.	1.3	.	-0.7	9.9	1.4
CCOc1ccccc1NC(=O)CCS(=O)(=O)c1ccc(Br)cc1	-2.1	18.8	70.6*	-2.9	-2.8	-1.2
COc1ccc(NC(=O)CSc2nnc(-c3ccco3)c(-c3ccco3)n2)cc1OC	3.0	0.3	.	-3.2	9.7	-3.8
O=C(O)c1ccccc1NS(=O)(=O)c1cccc(-n2sc3ccccc3c2=O)c1	20.6	1.7	10.0	6.5	53.6*	3.4
CC(C)(C)c1ccc(OCC(=O)Nc2ccncc2)c(Br)c1	0.6	0.0	-1.7	0.9	-0.8	34.0*
Cc1cccc(Nc2nc(N)c([N+](=O)[O-])c(NCCO)n2)c1	2.7	0.8	6.3	1.6	11.6	2.6
N=c1c(S(=O)(=O)c2ccc(Cl)cc2)cc2c(=O)n3ccccc3nc2n1C1CCCCC1	-0.4	10.9	-1.7	24.6*	-2.2	-3.3
O=C(NCC[C@H]1CC[C@@H](NS(=O)(=O)c2ccc(Cl)cc2)[C@@H](CO)O1)c1ccc2c(c1)OCO2	.	.	0.0	.	.	.
N=c1c(S(=O)(=O)c2ccc(Cl)cc2)cc2c(=O)n3ccccc3nc2n1CCN1CCOCC1	-0.8	-0.3	.	5.5	-147.2	-1.3
CC(C)CC#Cc1ccc([C@H]2[C@@H](CO)N3C(=O)CN(C(=O)Cc4cccnc4)C[C@H]23)cc1	.	.	1.9	.	.	.
CSCCC(NS(=O)(=O)c1ccccc1F)C(=O)NCC(C)(C)N1CCOCC1 (stereo unspecified)	-2.3	5.4	54.4*	5.5	1.0	0.0
C[C@H](CO)N1C[C@H](C)[C@H](CN(C)C(=O)Nc2ccccc2)Oc2ncc(C3=CCCC3)cc2C1=O	.	.	0.9	.	.	.
N#Cc1c(NC(=O)c2ccco2)sc2c1CCC2	7.1	3.7	48.1*	-2.9	-10.1	-0.8
CC(C)(C)C(=O)Oc1cc(N)n(S(=O)(=O)c2ccc(F)cc2)n1	4.7	-0.5	.	-0.5	?	4.2
Cc1ccc(C)c(NC(=O)CN(C)C(=O)c2cccc(Oc3ccccc3)c2)c1	-3.8	-0.7	-3.2	2.0	-1.1	-1.1
SMILES	NSD2 inh	C-LANA FP	Casp6 inh	Keap1-Nrf2 PPI	HDAC3 inh	N-glyco inh
Cc1ccccc1OC1(C)CCN(Cc2ccc(-c3ccccn3)cc2)C1 (stereo unspecified)	1.2	.	84.5*	.	.	0.1
O=C(Nc1ccccc1N1CCOCC1)c1cccc(F)c1	-1.7	1.1	1.2	0.6	-1.9	-0.9
O=C(Nc1ncccc1O)c1ccc(OCC2CCCO2)cc1 (stereo unspecified)	1.8	0.4	3.4	-1.5	68.5*	-17.4
Cc1ccc(-c2ccc(CN3C(C)C(=O)N(Cc4cn(Cc5ccco5)nn4)CCS3(=O)=O)cc2)cc1 (stereo unspecified)	.	.	6.3	.	.	-2.8
CC(=O)Nc1sc(C)c(C)c1C(=O)OCC(=O)Nc1cccc(C)c1	-0.8	1.1	-1.2	-2.1	2.7	66.2*
COc1cccc(NC2=C(NCCO)C(=O)c3ccccc3C2=O)c1	24.7	2.1	10.1	4.4	0.8	9.8
O=S(=O)(Nc1ccc(O)c2ccccc12)c1cccs1	.	0.7	53.1*	-2.4	-0.8	4.5
Cc1noc(C)c1NC(=O)N(C)C[C@@H]1Oc2ncc(C#CC3CCCC3)cc2C(=O)N([C@H](C)CO)C[C@H]1C	.	.	-1.2	.	.	.
COc1cc2c(cc1OC)C(c1cccs1)N(C(=O)c1cccnc1)CC2 (stereo unspecified)	-3.3	1.2	2.1	-5.8	-8.5	80.2*
C/C(N)=C(/C#N)C(=O)CN1C(=O)NC(Cc2c[nH]c3ccccc23)C1=O (stereo unspecified)	0.3	2.2	48.2*	-5.0	4.3	0.4
Nc1cc(OC(=O)c2ccco2)nn1S(=O)(=O)c1ccc(F)cc1	-1.6	1.2	.	-11.9	85.3*	0.1
O=C(c1c(O)cc(O)cc1O)C1c2c(cc(O)c3c2O[C@H](c2ccc(O)cc2)[C@@H](O)C3)OC1c1ccc(O)cc1 (stereo partly specified)	.	6.4	37.1*	-7.3	-4.1	0.9
Nc1ccccc1NC(=O)NC(=O)c1ccccc1	0.9	-2.1	-4.3	-2.0	41.2*	-0.1
COc1cc(/C=C2\SC(c3ccc(C)cc3)=NC2=O)cc(OC)c1O	6.3	-1.5	1.3	-1.1	15.1	5.8
COc1ccccc1Cn1[nH]nnc1=S	101.2*	-1.4	1.4	0.6	10.5	1.1
COc1ccc(-c2csc(C3=C(O)CN(Cc4ccc(Cl)cc4)C3=N)n2)cc1OC	-2.1	0.7	-1.0	-4.4	-0.4	3.3
C[C@H]1CN([C@@H](C)CO)S(=O)(=O)c2ccc(C#Cc3cccc(F)c3)cc2O[C@H]1CN(C)C(=O)CN1CCOCC1	.	.	8.0	.	.	.
C/C(=N/NS(=O)(=O)c1ccc(Cl)cc1)c1cccc(NC(=O)c2ccncc2)c1	-0.5	-2.1	91.9*	1.8	1.8	1.9
CC(=O)c1sc2nc(-c3ccco3)ccc2c1N	-0.9	.	64.1*	.	-2.8	4.9
CC=Cc1ccc2n(c1=O)C[C@H]1[C@H](CO)[C@@H](C(=O)NCc3ccccc3)N(S(C)(=O)=O)[C@@H]21 (mixture of isomers)	.	.	1.3	.	.	.
O=C(NCc1ccccc1Cl)c1cccc2c1C(=O)c1ccc(-c3ccc(OC(F)(F)F)cc3)cc1S2(=O)=O	.	3.1	.	-1.2	-3.0	304.1*

Source: PubChem BioAssay (Broad Institute)
